About 79,000 compounds went through this panel and 15% of them were active in at least one assay; those are over-represented in the sample as a whole. No stated cut-off is given here; in the data, active means growth inhibition above about 70%; inactive means the rest. Where a SMILES comes first, the peptide text is derived from it. [ ]: non-standard residue; d: D form. Hpg = N[CH](C(=O)O)c1ccc(O)cc1
Legend:
[1] = NCI Yeast Anticancer Drug Screen. Data for the rad50 strain (AID 155);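 further: 0% = growth of vehicle-only cultures of the same strain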; conditions: S. cerevisiae rad50 strain growth inhibition; at 50.0 µM; active compounds read high
Outline: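 DNA repair mutant yeast, compound exposure, growth read-out; inhibition is taken relative to vehicle.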

[2] = NCI Yeast Anticancer Drug Screen. Data for the mec2-1 strain (AID 157); conditions: S. cerevisiae mec2-1 strain, at 50.0 µM, active compounds read high
Outline: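 Using mec2-1 yeast: add compound, measure growth, express inhibition versus vehicle-treated cultures.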

[3] = NCI Yeast Anticancer Drug Screen. Data for the sgs1 mgt1 strain (AID 161);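 further: 0% = growth of cultures given vehicle only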; conditions: S. cerevisiae sgs1 mgt1 strain, at 50.0 µM, active compounds read high
Outline: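 Percent growth inhibition was derived by comparing compound-exposed mutant yeast with vehicle-exposed cultures. The strain carries alterations in DNA damage repair.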

[4] = NCI Yeast Anticancer Drug Screen. Data for the cln2 rad14 strain (AID 165);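 further: 0% = growth equal to vehicle treated cultures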; conditions: S. cerevisiae cln2 rad14 strain, at 50.0 µM, active compounds read high
Outline: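 Yeast strain cln2 rad14, bearing defects in cell cycle control and DNA repair, serves as the test system; values reflect growth inhibition compared with vehicle.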

[5] = NCI Yeast Anticancer Drug Screen. Data for the bub3 strain (AID 167); conditions: S. cerevisiae bub3 mutant strain, at 50.0 µM, active compounds read high
Outline: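 In this screen, a yeast mutant lacking normal mitotic checkpoint function is challenged with compound. Relative growth versus vehicle gives the inhibition value.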

[6] = NCI Yeast Anticancer Drug Screen. Data for the mlh1 rad18 strain (AID 175); conditions: S. cerevisiae mlh1 rad18 strain growth inhibition; at 50.0 µM; active compounds read high
Outline: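 Steps: expose repair-defective yeast to compound; measure growth; express inhibition against vehicle-treated controls.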

Measured: growth inhibition

CC(C)CC(N)C(=O)NC(C(=O)O)c1ccc(O)cc1 (configuration not stated) (H-Leu-[Hpg]-OH; configuration not given here)
inactive: [1] -5.3% | [2] -10.1% | [3] 3.4% | [4] -20.4% | [5] 2.7% | [6] 15.8%

CCOC(=O)/C(C)=C1\N=C(c2ccccc2)OC(=NC2CCCCC2)N1C1CCCCC1
inactive: [1] 9.95% | [2] -4.8% | [3] 0.3% | [4] 17.9% | [5] -4.55% | [6] 8.1%

Cc1cc(O)c(C(c2ccc(C#N)cc2)c2c(O)cc(C)[nH]c2=O)c(=O)[nH]1
inactive: [1] -1.05% | [2] -31.9% | [3] 1.95% | [4] -6.2% | [5] 4.6% | [6] -6.35%

CC1C[P+](c2ccccc2)(c2ccccc2)Cc2ccccc21 (configuration not stated)
inactive: [1] 3.4% | [2] 9.75% | [3] -8.25% | [4] -13.4% | [5] -1.85% | [6] 4.6%

O=C(N/N=C1\C(=O)N(c2nccs2)C(=O)C(=O)C1c1nc2ccccc2s1)c1ccccc1O (configuration not stated)
inactive: [1] 23.1% | [2] 16.9% | [3] 20.4% | [4] 30.1% | [5] 4.5% | [6] 34.1%

CN(C(=O)c1ccccc1)C1CCCC(=O)CC1 (configuration not stated)
inactive: [1] -2.35% | [2] -10% | [3] 8.25% | [4] 9.95% | [5] -13.6% | [6] -65%

Cc1ccc2nc(-c3ccc(N)cc3)sc2c1S(=O)(=O)O
inactive: [1] 3.3% | [2] 2.15% | [3] 6.8% | [4] 2.45% | [5] 2.3% | [6] 5.65%

Nc1ncc(Cl)cn1
inactive: [1] 19.6% | [2] -21.4% | [3] 8% | [4] -25.2% | [5] -22.3% | [6] -23.6%

c1ccc(CSc2nc3ccccc3nc2-c2cccs2)cc1
inactive: [1] -48.7% | [2] -51.9% | [3] -34.5% | [4] -1.85% | [5] -51.9% | [6] -29.8%

CCCCCCCCCCCC(=O)c1c(O)cccc1O
inactive: [1] -10.1% | [2] -16.1% | [3] 7.75% | [4] 16.9% | [5] 10.7% | [6] -20.1%

Nc1cccc(Cl)c1C(=O)O
inactive: [1] -28.1% | [2] -30.2% | [3] -10.8% | [4] -11.7% | [5] -25.8% | [6] -19.2%

CCOC(=O)c1cnc2c(ccc3ncccc32)c1OCC
inactive: [1] -12.2% | [2] -23.1% | [3] 7.8% | [4] 17.2% | [5] 10.8% | [6] 12.1%

Cc1ccc(-n2cc(/C(N)=N/O)c3ccccc3c2=O)cc1
inactive: [1] -29.8% | [2] -32.4% | [3] -32.8% | [4] -28.6% | [5] -22.8% | [6] -32.5%

O=C1Cc2c([nH]c3ccccc23)-c2cc(Br)ccc2N1
inactive: [1] 13.4% | [2] 6.85% | [3] -2% | [4] 2.9% | [5] 31.6% | [6] 2.9%

Nc1nc(N)c2nc(-c3ccc([N+](=O)[O-])cc3)c(Cl)nc2n1
inactive: [1] -8.2% | [2] -16.3% | [3] -11.9% | [4] -44.9% | [5] -27% | [6] -28.7%

CCC(=O)Nc1nn[nH]n1
inactive: [1] -11.5% | [2] -1.5% | [3] -3.75% | [4] 4.75% | [5] 7.9% | [6] -2.15%

COC1(OC)C2(Cl)CCC1(Cl)C(OC(C)=O)C2 (configuration not stated)
inactive: [1] -21.4% | [2] -5% | [3] 4.65% | [4] 26.8% | [5] -8% | [6] -10.7%

COc1cc2c(c(OC)c1OC)CCC1(C)C(=O)NN=C21 (configuration not stated)
inactive: [1] -18.1% | [2] 11.1% | [3] 23.5% | [4] -1.55% | [5] 13.7% | [6] 3.9%

CCOc1ccc(C2Oc3c(cccc3OC)C=C2[N+](=O)[O-])cc1OCC (configuration not stated)
inactive: [1] 38.8% | [2] 38.9% | [3] 32.5% | [4] 11.4% | [5] 42.2% | [6] 5.7%

CC(C)=NNS(=O)(=O)c1ccc(C)cc1
inactive: [1] -7.7% | [2] 14.6% | [3] 2.65% | [4] 7.2% | [5] -14.2% | [6] -7.55%

CC(C)(C)CC(C)(C)N
inactive: [1] -2.65% | [2] -4.8% | [3] -16.9% | [4] -41.5% | [5] -2.35% | [6] 20.6%

CCOC(=O)C(Cl)(NC(=O)NC(Cl)(C(=O)OCC)C(F)(F)F)C(F)(F)F (configuration not stated)
inactive: [1] 3.8% | [2] 23.8% | [3] -0.85% | [4] -1.75% | [5] 3.2% | [6] 6.65%

CC(=O)C1(N=Nc2ccc(S(N)(=O)=O)cc2)CCOC1=O (configuration not stated)
inactive: [1] 1.35% | [2] -11.3% | [3] -27.1% | [4] 32.4% | [5] -29.4% | [6] 22.7%

NC(CSCC(=O)O)C(=O)O (configuration not stated)
inactive: [1] -19.8% | [2] -3.85% | [3] 1.15% | [4] -20.6% | [5] 16.1% | [6] -5.9%

Cc1ccc(N=C(N)NC#N)cc1
inactive: [1] -11.9% | [2] -46% | [3] -27.1% | [4] 16.6% | [5] -34% | [6] -7.75%

C/C(=C\C(N)=O)C(C)(C)C
inactive: [1] 4.15% | [2] -2.25% | [3] 9.35% | [4] 10.3% | [5] 21.9% | [6] -41.1%

CC(O)C1OC(=O)C(O)C1O (configuration not stated)
inactive: [1] -0.75% | [2] 4.95% | [3] -14.8% | [4] -5.9% | [5] 5.95% | [6] -6.05%

CN(C)C(CN)CC1=C(CC(CN)N(C)C)CCC1 (configuration not stated)
inactive: [1] -15.5% | [2] 5.25% | [3] -5.5% | [4] -1% | [5] -5.25% | [6] 17.6%

Cc1onc(-c2ccccc2)c1NC(=O)OC(C)c1cccnc1 (configuration not stated)
inactive: [1] -6.3% | [2] -22.9% | [3] 3.7% | [4] 4.9% | [5] 18.1% | [6] 3.55%

O=C(O)CCc1ccc2ccccc2n1
inactive: [1] 6.3% | [2] -6.6% | [3] -19.8% | [4] -0.05% | [5] -20.6% | [6] -20.2%

O=C(O)CCC(NC(=O)c1ccc(Nc2nc3ccccc3nc2C(=O)O)cc1)C(=O)O (configuration not stated)
inactive: [1] -2% | [2] -11.2% | [3] -6.15% | [4] 3% | [5] 0% | [6] 0.65%

NC(=O)NNCc1ccccc1
inactive: [1] -9.35% | [2] -0.3% | [3] -27.2% | [4] -17.4% | [5] -5.6% | [6] -53.8%

COC(=O)NC1=Nc2ccc(Cl)cc2NS1
inactive: [1] 2.4% | [2] -10.2% | [3] -25.1% | [4] 2.05% | [5] 22.1% | [6] -4.65%

NC(=O)c1ccc(Cl)cc1
inactive: [1] 33% | [2] 14.2% | [3] 15.5% | [4] 14.4% | [5] -0.6% | [6] 2%

O=C1CCCCC(=O)Nc2ccc3nc4ccccc4c(c3c2)SCCCCCCCCSc2c3ccccc3nc3ccc(cc23)N1
inactive: [1] -13.4% | [2] -9.65% | [3] 2.55% | [4] -6.05% | [5] -2.3% | [6] -4.2%

CCOC1(c2ccccc2)OC(=O)c2ccccc21 (configuration not stated)
inactive: [1] 18.9% | [2] 3.15% | [3] 9.8% | [4] 16.7% | [5] 2.4% | [6] 11.7%

CCC1c2c(cc(=O)[nH]c2O)C(=O)N1Cc1ccccc1 (configuration not stated)
inactive: [1] 12.3% | [2] 6.4% | [3] 7.75% | [4] 4.25% | [5] 1.15% | [6] -0.1%

Clc1c(Cl)c(Cl)c(CSCc2c(Cl)c(Cl)c(Cl)c(Cl)c2Cl)c(Cl)c1Cl
inactive: [1] -16.2% | [2] -7% | [3] -12.2% | [4] -31.9% | [5] 2.1% | [6] -13.3%

CCCCCc1ccccn1
inactive: [1] 0.9% | [2] 19.1% | [3] -25.4% | [4] -29.3% | [5] 12.1% | [6] -11.2%

CC1(C=O)C(=O)CCC2(C)C3CC(=O)OC3CCC12 (configuration not stated)
inactive: [1] -35% | [2] -10.1% | [3] -10.8% | [4] -20.3% | [5] -17.7% | [6] -27.1%

Cc1nccn1C(C)c1ccccc1 (configuration not stated)
inactive: [1] -9.8% | [2] -19.9% | [3] -16.2% | [4] -95.3% | [5] 0.35% | [6] -25.4%

COc1ccc(NC(=O)COc2ccc(Cl)cc2Cl)cc1
inactive: [1] 22.9% | [2] 26.8% | [3] 31.4% | [4] 36% | [5] 33% | [6] 19.6%

— PubChem BioAssay (NCI)
